What all share (conditions): mRNA level, 48 h; actives raise or lower the signal
Read-out in assay [1]: Fatty acid synthase (Homo sapiens) (UniProt P49327)
Description: LTEA_HepaRG_FASN: Life Technologies and Expression Analysis (LTEA) Assay for Fatty Acid Synthase (FASN) using HepaRG (AID 2283448). An outline of the steps:
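Transcript-level assay: HepaRG liver cells are treated for 48 h across an eight-point range topping at 100 uM, and FASN mRNA, normalized to three housekeeping genes, is compared with DMSO controls in both directions.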

Read-out in assay [2]: Cyclin Dependent Kinase Inhibitor 1A (CDKN1A), CDKN1A (gene 1026)
Description: LTEA_HepaRG_CDKN1A: Life Technologies and Expression Analysis (LTEA) Assay for Cyclin Dependent Kinase Inhibitor 1A (CDKN1A) using HepaRG (AID 2283450). In a few lines:
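Read-out is CDKN1A mRNA by TaqMan qRT-PCR, normalized to three housekeeping genes and fitted in both directions against the DMSO baseline. Human HepaRG cells were treated 48 h with test chemicals up to 100 uM in half-log steps, 0.5% DMSO.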

Read-out in assay [3]: Cyclin D1 (CCND1), CCND1 (gene 595)
Description: LTEA_HepaRG_CCND1: Life Technologies and Expression Analysis (LTEA) Assay for Cyclin D1 (CCND1) using HepaRG (AID 2283451).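 As to AC50: TaqMan qRT-PCR transcript level normalised to ACTB GAPDH and POLR2A housekeeping genes.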 An outline of the steps: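 HepaRG plated 48 h, medium switched to serum-free induction medium, chemicals added in duplicate (top 100 uM, half-log steps, 0.5% DMSO) for 48 h, cells lysed, RNA measured by TaqMan qRT-PCR.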

Read-out in assay [4]: catalase (CAT), CAT (gene 847)
Put plainly: LTEA_HepaRG_CAT: Life Technologies and Expression Analysis (LTEA) Assay for catalase (CAT) using HepaRG (AID 2283452).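 As to AC50: TaqMan qRT-PCR signal normalized to ACTB GAPDH and POLR2A housekeeping genes.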 An outline of the steps: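 Differentiated HepaRG cells in serum-free induction medium were dosed 48 h in duplicate, eight half-log concentrations from 100 uM in 0.5% DMSO. Transcript measured by TaqMan qRT-PCR, normalised to ACTB/GAPDH/POLR2A, fitted bidirectionally against DMSO.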

Read-out in assay [5]: flavin-containing dimethylaniline monooxygenases 3 (FMO3), FMO3 (gene 2328)
Put plainly: LTEA_HepaRG_FMO3: Life Technologies and Expression Analysis (LTEA) Assay for flavin-containing dimethylaniline monooxygenases 3 (FMO3) using HepaRG (AID 2283453).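 As to AC50: FMO3 transcript by TaqMan qRT-PCR normalized to ACTB GAPDH and POLR2A.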 An outline of the steps: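 HepaRG, 48 h exposure, 8-pt half-log series from 100 uM, 0.5% DMSO vehicle, duplicates; FMO3 transcript by Fluidigm TaqMan qRT-PCR, housekeeping-normalized; gain/loss fit vs DMSO.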

Read-out in assay [6]: Cytochrome P450 (CYP1A1), CYP1A1 (gene 1543)
Put plainly: LTEA_HepaRG_CYP1A1: Life Technologies and Expression Analysis (LTEA) Assay for Cytochrome P450 (CYP1A1) using HepaRG (AID 2283454). An outline of the steps:
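HepaRG, 48 h post-plating switched to serum-free induction medium; 8-pt conc-response (top 100 uM, half-log, 0.5% DMSO), duplicates, 48 h. Lysis in RLT, TaqMan qRT-PCR for CYP1A1; gain or loss vs DMSO.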

Read-out in assay [7]: CFLAR gene, CFLAR (gene 8837)
Put plainly: LTEA_HepaRG_CFLAR: Life Technologies and Expression Analysis (LTEA) Assay for CFLAR gene using HepaRG (AID 2283455). In a few lines: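 HepaRG cells were plated for 48 h, switched to serum-free induction medium, then exposed in duplicate for 48 h to 8 concentrations (top 100 uM, half-log steps, 0.5% DMSO). CFLAR mRNA was measured by qRT-PCR, normalized to ACTB, GAPDH and POLR2A.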

Read-out in assay [8]: Forkhead box O1 (FOXO1), FOXO1 (gene 2308)
Put plainly: LTEA_HepaRG_FOXO1: Life Technologies and Expression Analysis (LTEA) Assay for Forkhead box O1 (FOXO1) using HepaRG (AID 2283456). In a few lines:
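Differentiated human HepaRG cells in serum-free induction medium were exposed in duplicate for 48 h to eight half-log concentrations (top 100 uM, 0.5% DMSO). FOXO1 mRNA was measured by TaqMan qRT-PCR, normalised to ACTB, GAPDH and POLR2A, and fitted bidirectionally against DMSO.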

Read-out in assay [9]: growth arrest and DNA damage 45 (GADD45A), GADD45A (gene 1647)
Description: LTEA_HepaRG_GADD45A: Life Technologies and Expression Analysis (LTEA) Assay for growth arrest and DNA damage 45 (GADD45A) using HepaRG (AID 2283458). An outline of the steps:
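Human HepaRG liver cells are treated in duplicate for 48 h with chemicals in 0.5% DMSO, highest concentration 100 uM. Expression is read by qRT-PCR and analyzed in both directions against vehicle.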

Read-out in assay [10]: Forkhead box O3 (FOXO3), FOXO3 (gene 2309)
Put plainly: LTEA_HepaRG_FOXO3: Life Technologies and Expression Analysis (LTEA) Assay for Forkhead box O3 (FOXO3) using HepaRG (AID 2283459). In a few lines:
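Differentiated human HepaRG cells in serum-free induction medium were exposed in duplicate for 48 h to eight half-log concentrations up to 100 uM in 0.5% DMSO. FOXO3 mRNA was quantified by qRT-PCR, normalized to ACTB, GAPDH and POLR2A, with bidirectional fitting versus DMSO.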

Read-out in assay [11]: ABC Transporter (ABCB1), ABCB1 (gene 5243)
Put plainly: LTEA_HepaRG_ABCB1: Life Technologies and Expression Analysis (LTEA) Assay for ABC Transporter (ABCB1) using HepaRG (AID 2283460). An outline of the steps:
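Differentiated human HepaRG cells, plated 48 h then switched to serum-free induction medium, were exposed in duplicate to eight half-log concentrations up to 100 uM in 0.5% DMSO for 48 h. ABCB1 mRNA was measured by TaqMan qRT-PCR, normalized to ACTB/GAPDH/POLR2A.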

Read-out in assay [12]: growth arrest and DNA damage 45 (GADD45B), GADD45B (gene 4616)
Description: LTEA_HepaRG_GADD45B: Life Technologies and Expression Analysis (LTEA) Assay for growth arrest and DNA damage 45 (GADD45B) using HepaRG (AID 2283461). An outline of the steps:
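HepaRG, ~100,000 cells/well, 48 h plating; serum-free induction medium; cpd 100 uM top, half-log x8, 0.5% DMSO, duplicate, 48 h; lysis in RLT, RNA isolation, qRT-PCR; norm ACTB/GAPDH/POLR2A; bidirectional fit vs DMSO.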

Read-out in assay [13]: ABC Transporter (ABCC3), ABCC3 (gene 8714)
Put plainly: LTEA_HepaRG_ABCC3: Life Technologies and Expression Analysis (LTEA) Assay for ABC Transporter (ABCC3) using HepaRG (AID 2283462). In a few lines:
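Human HepaRG, 48 h dosing, 8-pt half-log series from 100 uM, 0.5% DMSO vehicle, duplicates. ABCC3 mRNA by TaqMan qRT-PCR, housekeeping-normalized; bidirectional curve fit vs DMSO.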

Read-out in assay [14]: ABC Transporter (ABCB11), ABCB11 (gene 8647)
Description: LTEA_HepaRG_ABCB11: Life Technologies and Expression Analysis (LTEA) Assay for ABC Transporter (ABCB11) using HepaRG (AID 2283463). In a few lines: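 Differentiated human HepaRG cells were exposed for 48 h in serum-free induction medium to eight half-log concentrations up to 100 uM in 0.5% DMSO. ABCB11 mRNA was quantified by qRT-PCR, normalized to ACTB, GAPDH and POLR2A, and fitted bidirectionally versus DMSO.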

Read-out in assay [15]: ABC Transporter (ABCC2), ABCC2 (gene 1244)
Put plainly: LTEA_HepaRG_ABCC2: Life Technologies and Expression Analysis (LTEA) Assay for ABC Transporter (ABCC2) using HepaRG (AID 2283464). An outline of the steps:
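HepaRG, 48 h post-plating; serum-free induction medium; cpd 8-pt, 100 uM top, half-log, 0.5% DMSO, duplicate, 48 h. Readout: ABCC2 mRNA by qRT-PCR, norm. ACTB/GAPDH/POLR2A. Bidirectional fit vs DMSO baseline.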

Read-out in assay [16]: Broad substrate specificity ATP-binding cassette transporter ABCG2 (Homo sapiens) (UniProt Q9UNQ0)
Description: LTEA_HepaRG_ABCG2: Life Technologies and Expression Analysis (LTEA) Assay for ABC Transporter (ABCG2) using HepaRG (AID 2283465). In a few lines:
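Differentiated HepaRG cells in serum-free induction medium were exposed for 48 h, in duplicate, to eight half-log concentrations up to 100 uM in 0.5% DMSO. ABCG2 mRNA was measured by TaqMan qRT-PCR, normalized to ACTB, GAPDH and POLR2A, and fitted bidirectionally versus DMSO.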

Read-out in assay [17]: ATP-citrate lyase (ACLY), ACLY (gene 47)
Description: LTEA_HepaRG_ACLY: Life Technologies and Expression Analysis (LTEA) Assay for ATP-citrate lyase (ACLY) using HepaRG (AID 2283466). In a few lines: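 Differentiated human HepaRG cells in serum-free induction medium exposed 48 h, in duplicate, to eight half-log concentrations from 100 uM top in 0.5% DMSO; ACLY mRNA measured by qRT-PCR, normalized to ACTB, GAPDH, POLR2A, fitted bidirectionally versus DMSO.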

Read-out in assay [18]: Peroxisomal acyl-coenzyme A oxidase 1 (ACOX1) gene, ACOX1 (gene 51)
Description: LTEA_HepaRG_ACOX1: Life Technologies and Expression Analysis (LTEA) Assay for Peroxisomal acyl-coenzyme A oxidase 1 (ACOX1) gene using HepaRG (AID 2283467). An outline of the steps:
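Differentiated human HepaRG cells were exposed in duplicate for 48 h in serum-free induction medium to eight half-log concentrations up to 100 uM in 0.5% DMSO. ACOX1 mRNA was then quantified by TaqMan qRT-PCR, normalized to ACTB, GAPDH and POLR2A.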

The record followed here is PubChem BioAssay (EPA / NIEHS).

Active and inactive are the calls of the source. The calls were made as follows: active = hit-call score of the fitted dose curve at least 0.9, where 1 is the maximum; inactive = score below 0.9.

Chain of Fatty acid synthase (Homo sapiens) (P49327 whole entry, looked up): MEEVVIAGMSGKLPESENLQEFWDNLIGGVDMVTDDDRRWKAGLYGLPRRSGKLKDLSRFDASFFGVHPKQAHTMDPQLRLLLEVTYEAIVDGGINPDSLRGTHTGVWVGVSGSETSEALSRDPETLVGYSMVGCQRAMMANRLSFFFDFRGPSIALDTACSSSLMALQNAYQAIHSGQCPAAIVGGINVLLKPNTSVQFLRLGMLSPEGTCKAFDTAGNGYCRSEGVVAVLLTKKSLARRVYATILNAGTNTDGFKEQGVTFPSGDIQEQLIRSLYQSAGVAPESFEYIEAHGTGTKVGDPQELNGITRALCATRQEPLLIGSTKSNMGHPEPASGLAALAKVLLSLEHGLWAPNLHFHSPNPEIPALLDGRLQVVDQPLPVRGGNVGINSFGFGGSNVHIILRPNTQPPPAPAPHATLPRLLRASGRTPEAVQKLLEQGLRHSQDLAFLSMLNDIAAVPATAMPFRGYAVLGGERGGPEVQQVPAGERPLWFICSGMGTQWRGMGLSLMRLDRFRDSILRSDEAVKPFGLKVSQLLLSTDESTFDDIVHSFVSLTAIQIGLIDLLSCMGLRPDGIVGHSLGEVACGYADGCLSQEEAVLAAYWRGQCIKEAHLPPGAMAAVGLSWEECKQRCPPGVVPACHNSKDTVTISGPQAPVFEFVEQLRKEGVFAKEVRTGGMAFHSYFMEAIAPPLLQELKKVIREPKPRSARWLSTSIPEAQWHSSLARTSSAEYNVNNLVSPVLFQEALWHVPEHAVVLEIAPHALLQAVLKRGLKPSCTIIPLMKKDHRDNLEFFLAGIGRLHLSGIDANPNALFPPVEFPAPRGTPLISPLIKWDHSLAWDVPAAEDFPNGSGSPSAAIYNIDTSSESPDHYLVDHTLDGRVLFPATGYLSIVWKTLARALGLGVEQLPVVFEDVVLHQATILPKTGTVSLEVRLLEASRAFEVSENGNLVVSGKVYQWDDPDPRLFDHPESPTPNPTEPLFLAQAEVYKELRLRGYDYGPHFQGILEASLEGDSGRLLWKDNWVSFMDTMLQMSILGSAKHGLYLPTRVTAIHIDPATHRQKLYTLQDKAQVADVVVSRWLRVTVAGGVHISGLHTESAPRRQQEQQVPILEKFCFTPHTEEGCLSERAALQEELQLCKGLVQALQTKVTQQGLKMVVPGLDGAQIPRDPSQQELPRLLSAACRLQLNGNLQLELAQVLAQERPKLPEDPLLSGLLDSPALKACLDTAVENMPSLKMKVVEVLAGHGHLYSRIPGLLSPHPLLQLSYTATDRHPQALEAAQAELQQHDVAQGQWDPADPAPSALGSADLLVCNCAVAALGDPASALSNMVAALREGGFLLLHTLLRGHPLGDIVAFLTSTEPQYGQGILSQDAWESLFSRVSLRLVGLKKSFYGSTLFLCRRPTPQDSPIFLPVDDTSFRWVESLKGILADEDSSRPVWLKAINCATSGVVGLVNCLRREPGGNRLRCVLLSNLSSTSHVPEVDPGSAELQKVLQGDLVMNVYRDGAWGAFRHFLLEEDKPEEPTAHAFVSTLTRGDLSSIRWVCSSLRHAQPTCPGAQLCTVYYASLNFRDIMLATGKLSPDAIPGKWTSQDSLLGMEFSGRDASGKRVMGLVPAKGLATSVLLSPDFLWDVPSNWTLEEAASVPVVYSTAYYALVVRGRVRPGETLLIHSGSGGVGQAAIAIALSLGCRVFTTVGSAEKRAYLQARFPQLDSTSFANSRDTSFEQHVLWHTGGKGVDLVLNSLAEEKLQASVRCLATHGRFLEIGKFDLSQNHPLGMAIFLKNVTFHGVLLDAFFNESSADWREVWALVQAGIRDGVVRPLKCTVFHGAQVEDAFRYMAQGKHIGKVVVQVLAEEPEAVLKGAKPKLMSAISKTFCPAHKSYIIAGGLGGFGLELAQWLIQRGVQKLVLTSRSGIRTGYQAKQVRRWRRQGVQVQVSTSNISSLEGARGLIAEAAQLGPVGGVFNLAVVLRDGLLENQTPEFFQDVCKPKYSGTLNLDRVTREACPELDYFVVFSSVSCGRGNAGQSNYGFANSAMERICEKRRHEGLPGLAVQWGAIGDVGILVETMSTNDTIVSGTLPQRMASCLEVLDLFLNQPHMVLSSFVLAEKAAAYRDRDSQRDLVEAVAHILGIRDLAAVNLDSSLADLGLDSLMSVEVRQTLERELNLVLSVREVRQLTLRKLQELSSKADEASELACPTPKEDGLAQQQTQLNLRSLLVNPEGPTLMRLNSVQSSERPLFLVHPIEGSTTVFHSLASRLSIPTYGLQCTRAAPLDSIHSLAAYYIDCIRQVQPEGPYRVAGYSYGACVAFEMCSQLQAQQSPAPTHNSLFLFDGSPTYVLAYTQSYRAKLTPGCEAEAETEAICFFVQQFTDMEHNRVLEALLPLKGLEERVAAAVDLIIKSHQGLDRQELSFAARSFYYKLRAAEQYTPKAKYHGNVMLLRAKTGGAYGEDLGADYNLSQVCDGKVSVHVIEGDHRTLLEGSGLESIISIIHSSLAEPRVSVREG
Chain of Broad substrate specificity ATP-binding cassette transporter ABCG2 (Homo sapiens) (Q9UNQ0 whole entry, looked up): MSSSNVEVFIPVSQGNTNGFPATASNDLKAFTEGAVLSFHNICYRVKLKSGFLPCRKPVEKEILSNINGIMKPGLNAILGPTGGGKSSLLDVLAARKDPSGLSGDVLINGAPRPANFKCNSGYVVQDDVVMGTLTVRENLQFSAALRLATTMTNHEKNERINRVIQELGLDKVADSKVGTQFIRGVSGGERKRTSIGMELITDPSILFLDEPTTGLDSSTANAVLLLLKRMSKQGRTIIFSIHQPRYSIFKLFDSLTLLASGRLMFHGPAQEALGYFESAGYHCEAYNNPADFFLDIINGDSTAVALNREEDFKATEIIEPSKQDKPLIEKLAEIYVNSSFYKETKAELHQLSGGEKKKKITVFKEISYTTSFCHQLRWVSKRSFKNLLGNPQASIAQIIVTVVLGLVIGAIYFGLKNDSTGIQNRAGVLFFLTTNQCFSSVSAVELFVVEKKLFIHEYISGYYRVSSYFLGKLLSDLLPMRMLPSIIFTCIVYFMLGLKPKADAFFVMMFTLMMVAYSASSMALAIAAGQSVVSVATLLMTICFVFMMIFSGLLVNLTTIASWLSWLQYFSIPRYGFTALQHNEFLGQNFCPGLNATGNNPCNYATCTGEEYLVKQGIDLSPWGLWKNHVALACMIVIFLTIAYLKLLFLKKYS

For `COc1cccc(C(=O)NN(C(=O)c2cc(C)cc(C)c2)C(C)(C)C)c1C`, the compound was called inactive in assay [1], in [2], in [3], in [4], in assay [5] and in [7]. Besides, the outcome in assay [8], in assay [9], in assay [10], in assay [12], in assay [13] and in [17] was inactive. In assay [18], the call was inactive. In addition, the AC50 in assay [6] is 50 µM (active); in [11], 4.33 µM (active); in assay [14] it was 19.5 µM (active); in assay [15], 8.52 µM (active); in [16] it was 16.7 µM (active).
Take `CSc1nc(NC(C)C)nc(NC(C)C)n1`: the compound was called inactive in [1], in [2], in assay [3], in [7], in assay [8] and in [9]. Also, the outcome in assay [10], in assay [12], in assay [13], in assay [15], in assay [16] and in assay [17] was inactive. Further, in assay [18], the compound was called inactive. The AC50 was 50 µM (active) in assay [4]; 35.9 µM (active) in [5]; 22.4 µM (active) in assay [6]; 3.25 µM (active) in assay [11]; 56.7 µM (active) in assay [14].
Regarding `CCC(=NOC/C=C/Cl)C1=C(O)CC(C2CCOCC2)CC1=O` (configuration not stated), the call in assay [1], in [2], in assay [4], in assay [5], in assay [7] and in assay [8] was inactive. For the same compound, the call in assay [9], in assay [10], in [11], in assay [12], in assay [13] and in [14] was inactive. For the same compound, the result in [15], in assay [16], in [17] and in [18] was inactive. For the same compound, the half-maximal activity concentration (AC50) in assay [3] is 0.414 µM (active); in [6] it was 50 µM (active).
Take `CN1COCN(Cc2cnc(Cl)s2)C1=N[N+](=O)[O-]`: the outcome in assay [1], in assay [2], in assay [3], in [4], in assay [5] and in [6] was inactive. The call in assay [7], in assay [8], in assay [9], in assay [10], in assay [11] and in assay [12] was inactive. Besides, the compound was classed as inactive in assay [13], in [14], in [15], in assay [16], in assay [17] and in assay [18].

A word on the AC50: it is the concentration at which the activity in the assay is half-maximal.
